# Calls of active or inactive are those of the source. How the source made its calls: active means hit-call score of the fitted dose curve at least 0.9, where 1 is the maximum; inactive means score below 0.9.
# Experiment: CCTE_Shafer_MEA_acute_spike_number: CCTE's Neural Acute Assay for Total Number of Spikes, Shafer Lab (AID 2284008);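 on AC50: curve fitted for decrease in spike count so AC50 reflects inhibitors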
# Method in brief: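 Using an adaptive detector set to 8x rms noise, spikes were counted in 40-min windows before and after compound addition (0.03-40 uM) to rat cortical networks at 37 C; the well-level change from baseline was analysed relative to DMSO.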
SMILES,outcome,AC50
CC/C=C\CCOC(=O)c1ccccc1O,inactive,–
CC1(C)CC(O)CC(C)(C)N1[O],inactive,–
C1CNCCN1,inactive,–
Oc1ccccc1Cc1ccccc1O,–,0.207 µM (active)

# Experiment: CCTE_Shafer_MEA_acute_firing_rate_mean: CCTE's Neural Acute Assay for Mean Firing Rate, Shafer Lab (AID 2284009);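 further: analyzed for loss of signal so actives lower firing rate relative to DMSO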
# Method in brief: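 Rat primary cortical neurons on 48-well MEA plates, dosed at 0.03-40 uM on DIV 13 or 15; 40 min spontaneous activity recorded at 37 C before and after compound. Spike rate per electrode averaged per well, expressed as percent change from baseline.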
SMILES,outcome,AC50
CC/C=C\CCOC(=O)c1ccccc1O,inactive,–
CC1(C)CC(O)CC(C)(C)N1[O],inactive,–
C1CNCCN1,inactive,–
Oc1ccccc1Cc1ccccc1O,–,0.207 µM (active)

# Experiment: CCTE_Harrill_HTTr_Viability_MCF7: CCTE's 6-hour Cell Viability Assessment for the High-Throughput Transcriptomics (HTTr) Platform, in MCF-7 cells cultured in DMEM + 10% fetal bovine serum, Harrill Lab (AID 2284010)
# Method in brief: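 Membrane integrity was scored by high-content imaging of propidium iodide dye exclusion after a 6 h exposure across an eight-point dilution series. Data were fitted bidirectionally relative to DMSO as negative control and baseline.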
row,SMILES,outcome
1,COC(Cc1ccccc1)OC,inactive
2,CCCCC(C=O)CC (stereo unspecified),inactive
3,C=CCCCCCCCCC=O,inactive
4,CC(=O)/C=C/C1C(C)=CCCC1(C)C (stereo unspecified),inactive
5,CC(C)[N+](C)(CCOC(=O)C1c2ccccc2Oc2ccccc21)C(C)C,inactive
6,C=C(C)C1CC=C(C)CC1 (stereo unspecified),inactive
7,CCCCCC(=O)OCC,inactive
8,Cn1ccnc1,inactive
9,CCCc1ccc(O)c(OC)c1,inactive
10,CCCCCCCCCCCCC,inactive
11,CC(C)OC(=O)c1ccccc1,inactive
12,CC/C=C\CCOC(=O)c1ccccc1O,inactive
13,CCCCCCCC(=O)OCC(COC(=O)CCCCCCC)OC(=O)CCCCCCC,inactive
14,CC(C=O)c1ccccc1 (stereo unspecified),inactive
15,CC(C)=CCl,inactive
16,C=Cc1ccc(OC(C)=O)cc1,inactive
17,O=C(Oc1ccccc1)c1ccccc1O,inactive
18,Cc1ccc([N+](=O)[O-])cc1N,inactive

row,SMILES,outcome
1,CC1(C)CC(O)CC(C)(C)N1[O],inactive
2,O=C(O)CCC(=O)O,inactive
3,NNS(=O)(=O)c1ccc(Oc2ccc(S(=O)(=O)NN)cc2)cc1,inactive
4,O=C(OCc1ccccc1)c1ccc(O)cc1,inactive
5,c1ccc2cnccc2c1,inactive
6,CC1CCC(=O)C1=O (stereo unspecified),inactive
7,CC(=O)CCC=C(C)C,inactive
8,Fc1ccc(Br)cc1,inactive
9,C1CNCCN1,inactive
10,Oc1ccccc1Cc1ccccc1O,inactive
11,CCCCC1C(=O)N(c2ccccc2)N(c2ccccc2)C1=O,inactive
12,CC(=O)OCC=C(C)C,inactive
13,Nc1ncnc2nc[nH]c12,inactive
14,Cc1noc(NS(=O)(=O)c2ccc(N)cc2)c1C,inactive
15,CN(C)c1ccc2nc3ccc(=[N+](C)C)cc-3sc2c1,inactive
16,CCOC(=O)C1=NOC(c2ccccc2)(c2ccccc2)C1,inactive
17,Cc1c[nH]c(=O)[nH]c1=O,inactive

# Experiment: CCTE_Harrill_HTTr_Apoptosis_MCF7: CCTE's 6-hour Apoptosis Assessment for the High-Throughput Transcriptomics (HTTr) Platform, in MCF-7 cells cultured in DMEM + 10% fetal bovine serum, Harrill Lab (AID 2284011)
# Method in brief: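 Apoptosis in MCF-7 cells grown in DMEM with 10% fetal bovine serum was scored after a six hour exposure by high content imaging of caspase-3/7 activation (CellEvent Caspase 3/7 Green), with DMSO serving as negative control and baseline.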
row,SMILES,outcome
1,Cn1ccnc1,inactive
2,C1CNCCN1,inactive
3,Oc1ccccc1Cc1ccccc1O,inactive
